The list is not random: actives were taken first. Their share in the collection is about 11%.
ALDH1A1 inh – ALDH1A1 (human) enzyme inhibition | P00352 | Purified ALDH1A1, NADH fluorescence, propionaldehyde substrate | Potency, µM (series often up to 75.3 µM), hits mostly inhibitors | 220,000 tested, 7.3% active; active = well fitted inhibition curve with a large enough effect, not every such curve was filed as active; inconclusive = small, poorly fitted or top-dose-only effect, or another doubt; inactive = no such curve, though single readings can be large or run the other way
HPGD inh – HPGD (human) dehydrogenase inhibition; purified HPGD, NADH fluorescence kinetic, PGE2 substrate; P15428; Potency, µM, most hits filed as inhibitors; 150,000 tested, 4.3% active; AID 894; active = well fitted inhibition curve with a large enough effect, not every such curve was filed as active; inconclusive = small, poorly fitted or top-dose-only effect, or another doubt; inactive = no such curve, though single readings can be large or run the other way
Target sequence (P15428 whole entry, looked up): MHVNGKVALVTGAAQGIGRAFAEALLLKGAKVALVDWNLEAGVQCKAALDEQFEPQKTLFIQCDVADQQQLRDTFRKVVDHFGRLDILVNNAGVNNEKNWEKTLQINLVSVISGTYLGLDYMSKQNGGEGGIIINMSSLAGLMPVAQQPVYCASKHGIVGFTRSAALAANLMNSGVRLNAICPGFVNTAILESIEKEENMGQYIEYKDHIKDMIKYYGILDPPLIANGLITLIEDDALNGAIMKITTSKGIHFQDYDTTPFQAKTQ
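20 nM HPGD preincubated 15 min at room temperature with compound in 50 mM Tris-HCl pH 8, 0.01% Tween 20. Started with 1 mM NAD+ and 30 uM prostaglandin E2; NADH fluorescence (360/450 nm) read 5 times over 30-s intervals, last minus first.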
IMPase inh – membrane-permeable compound that blocks inositol monophosphatase; P97697; CHO-M1 cells, IP1 accumulation, HTRF TR-FRET ratio; inhibition (IP1 accumulation), % at 46.1 µM; 120,000 tested, under 10 active; active = well fitted curve in the direction sought with a large enough effect in the signal ratio, not every such curve was filed as active; inconclusive = small, poorly fitted or top-dose-only effect, or a change in a side signal; inactive = no such curve, though single readings can be large or run the other way; the % refers to the signal ratio;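 note: cells stimulated with carbachol in lithium chloride buffer; higher means more IMPase inhibition seen as more IP1 and lower FRET ratio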
Target sequence (P97697 whole entry, looked up): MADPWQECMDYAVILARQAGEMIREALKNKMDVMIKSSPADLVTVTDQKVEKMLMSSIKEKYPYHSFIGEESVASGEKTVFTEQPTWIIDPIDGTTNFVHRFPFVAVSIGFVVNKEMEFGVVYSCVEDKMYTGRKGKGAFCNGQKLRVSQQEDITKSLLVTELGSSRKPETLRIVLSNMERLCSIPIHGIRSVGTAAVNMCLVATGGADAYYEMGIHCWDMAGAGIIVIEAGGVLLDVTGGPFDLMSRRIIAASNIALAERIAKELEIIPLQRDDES
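Seeded CHO-M1 cells were dosed with compound at up to 46 uM, stimulated with carbachol for 30 min, then lysed in IP-One detection reagents. Higher IP1 lowers the TR-FRET signal.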
12-hLO inh – blocks human 12-lipoxygenase activity; Potency, µM (doses to about 57.1 µM), usual class: inhibitors; P18054; AID 1452; purified 12-hLO, xylenol orange hydroperoxide absorbance; 150,000 tested, 0.12% active; note: nearly all actives have a fitted effect of over 55% in size
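Xylenol orange chromogenic assay: hydroperoxide from 12hLO oxidises Fe(II), giving red-shifted Fe(III)-XO absorbance. Conditions: 150 nM enzyme, 40 uM arachidonic acid, 25 mM Hepes pH 7.0, 0.01% Triton X-100, 30 min, room temperature.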
PNC inhibitor – perinucleolar compartment assembly inhibition | PC3M PTB-GFP, PNC prevalence imaging, 16 h; active compounds read low | activity change (PNC), negative = inhibition, % at 10 µM | 140,000 tested, 3.1% active | AID 2417;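 active = readout at or below -70, meaning at least 70% loss of cells showing the perinucleolar compartment, a nuclear body marking cancer cells; inconclusive = readout between -30 and a set limit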
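Read-out is percentage of cells bearing a perinucleolar compartment, from automated 20x imaging of fixed, Hoechst-stained PC3M PTB-GFP cells. Cells were seeded 4 h, then exposed 16 h to compound (23 nl of library stock) in duplicate plates.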
IMPase Li inh – membrane-permeable IMPase blocker, potentiated with lithium; CHO-M1 cells, IP1 TR-FRET (IP-One), carbachol + lithium; AID 1457; Potency, µM (titrated, usually from 59.4 µM), usual class: inhibitors; 210,000 tested, 0.35% active;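 note: IP1 builds up when IMPase is blocked and the TR-FRET signal falls; nearly all actives have a fitted effect of over 50% in size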
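Lithium-sensitised IP1 accumulation assay; M1-expressing CHO cells treated 30 min at 37C with compound. Competitive antibody detection by time-resolved FRET followed a 10 min room-temperature lysis step.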
Hits are given with their value; i = inactive; ? = inconclusive; nt = no result given; ! = a repeat was not active; [ ] = remark or other dose. Unless noted, calls come from the whole dose curve; as a rule, active = well fitted curve in the direction sought with a large enough effect; inconclusive = small, poorly fitted or top-dose-only effect, or another doubt; inactive = no such curve, though single readings can be large; an effect the other way counts as inactive or inconclusive.

SMILES	ALDH1A1 inh	HPGD inh	IMPase inh	12-hLO inh	PNC inhibitor	IMPase Li inh
CN(c1ncc(C(F)(F)F)cc1Cl)n1cc(C(N)=O)c2ccccc2c1=O	25µM	i	i	i	i	i
CCc1c(C)nc2ncnn2c1Nc1ccc(C(C)=O)cc1	i	i	i	i	-111	i
Cc1ccc(Sc2cnn(-c3ccccc3)c(=O)c2Cl)cc1	i	i	i	i	?	i
O=C(COC(=O)c1ccc(O)cc1)Nc1ncc(Cl)cc1Cl	28µM	nt	nt	nt	nt	i
COc1ccc(-n2c(=O)c(-c3cn(C)c4ccccc34)nc3cncnc32)cc1	?	i	nt	i	nt	i
CC1Cc2ccccc2N1C(=O)COC(=O)C1(c2ccccc2F)CCCC1 (centres undefined)	i	i	i	i	-90	i
CC(C)CC(=O)NC(=S)Nc1ccccc1C(=O)Nc1ccccc1	10µM	i	?	i	i	i
COc1ccc(-c2nc(SCC(=O)Nc3ccc4c(c3)OCCO4)c(-c3ccc(C)cc3)[nH]2)cc1OC	nt	nt	i	nt	nt	nt
CCOC(=O)C1=C(C)C(c2ccccc2OC)NC(=O)N1 (centres undefined)	i	i	i	i	i	i
CCn1c(O)c(N=NC(=S)NCC2CCCO2)c2ccccc21 (centres undefined)	0.5µM	nt	nt	nt	nt	i
O=C(N/N=C\c1ccccc1O)c1ccccc1O	i	?	i	i	nt	i
COc1cc([C@@H]2Oc3cc([C@H]4Oc5cc(O)cc(O)c5C(=O)[C@H]4O)ccc3O[C@H]2CO)ccc1O	?	35µM	i	?	nt	i
Cc1ccc(Cl)cc1N1CCN(C2(c3ccccc3)C(=O)c3ccccc3C2=O)CC1	nt	nt	i	nt	nt	nt
Fc1ccc(N=c2ssnc2Cl)c(F)c1	2.51µM	nt	nt	nt	nt	i
Cc1ccc(CCNC(=O)CN2CCN(Cc3ccc(Cl)cc3)C2=O)cc1	nt	nt	i	nt	nt	nt
COc1ccc(NCc2nnc(SCC(=O)N3CCCc4ccccc43)o2)cc1	?	i	i	i	i	i
O=[N+]([O-])c1cccc(-c2ccc(C(=S)N3CCOCC3)o2)c1	i	nt	nt	nt	nt	i
CC(C)(C)C1=Nn2c(nnc2-c2n[nH]c3c2CCC3)SC1	?	16µM	i	i	?	i
O=C(CN1C(=O)CCC1=O)Nc1ccc(Br)cc1	2.5µM	i	i	5.6µM	i	i
CCOc1cc(/C=C2/SC(=S)N(C)C2=O)ccc1Oc1ccc([N+](=O)[O-])cc1[N+](=O)[O-]	0.4µM	nt	nt	nt	nt	i
CC(Nc1oc(-c2ccccc2)nc1-c1cccc2ccccc12)c1ccccc1 (centres undefined)	i	i	nt	i	nt	i
Cc1ccc(NC(=O)/C=C\C(=O)O)c([N+](=O)[O-])c1	12.6µM	i	i	i	i	i
COc1cc(NS(=O)(=O)c2ccc(NC(=S)NC(=O)c3ccco3)cc2)ncn1	?	nt	nt	nt	nt	i
O=C(Nc1cc(Cl)ccc1N1CCCCC1)c1cccs1	i	i	i	i	-88	i
O=c1c2ccccc2cnn1Cc1n[nH]c(=S)n1-c1ccccc1Cl	32µM	?	nt	i	i	i
SMILES	ALDH1A1 inh	HPGD inh	IMPase inh	12-hLO inh	PNC inhibitor	IMPase Li inh
Cc1cc(C)nc(N(C#N)CN2C(=O)c3ccccc3C2=O)n1	25µM	?	i	i	i	i
Oc1ccccc1OCc1nc2ccccc2s1	i	12.6µM	i	i	i	i
CCN(CC)c1ccc(/C=N/O)cc1	?	nt	nt	nt	nt	i
CCn1c(=S)sc2c(=O)n(-c3ccccc3)c(=S)[nH]c21	?	nt	nt	nt	nt	i
CCOc1cc(C=O)cc(Cl)c1OCC(N)=O	7.1µM	nt	nt	nt	nt	i
CCCc1nc2ccccc2c(C(=O)OCC(=O)NCc2ccc3c(c2)OCO3)c1CC	?	i	nt	i	i	i
O=C(COCCOCC(=O)N(c1ccccn1)C1CCCCC1)N(c1ccccn1)C1CCCCC1	i	i	i	i	-100.0	i
c1ccc(C(c2cccc3c2ccc2ccccc23)[C@H](c2ccccc2)c2cccc3c2ccc2ccccc23)cc1 (some centres undefined)	i[13.5 µM]	i	nt	nt	nt	i
CC(C)c1nnc(SCC(=O)NCc2ccc3c(c2)OCO3)n1C	i	i	i	i	-100	i
CC1CCc2c(sc(NC(=O)C3c4ccccc4Oc4ccccc43)c2C(=O)OC(C)C)C1 (centres undefined)	nt	nt	i	nt	nt	nt
CCOc1ccc(NC(=O)NCCN2CCN(c3cc(Cl)ccc3C)CC2)cc1	nt	nt	i	nt	nt	nt
COc1cc(OC)c(NC(=O)/C=C/C(=O)O)cc1Cl	i	nt	nt	nt	nt	nt
O=C(O)c1ccccc1C(=O)Nc1ccc(S(=O)(=O)Nc2nccs2)cc1	i	i	i	i	nt	i
CCN1CCN(CC2CC3C=CC2C3)CC1 (centres undefined)	?	i	i	i	i	i
O=C(Nc1ccc(Cl)cc1)c1cccs1	i	i	i	i	i	i
Cc1ccc(S(=O)(=O)N(CC(=O)NCC2CCCO2)c2cccc([N+](=O)[O-])c2)cc1 (centres undefined)	14µM	nt	nt	nt	nt	nt
Cc1ccc(/C=N/n2c(-c3ccncc3)n[nH]c2=S)o1	i	nt	nt	nt	nt	i
NC(=O)CSc1nnc(-c2ccc(S(=O)(=O)N3CCCCC3)cc2)n1-c1ccccc1	16µM	i	i	i	?	i
CCSC1=C(C#N)C(c2ccc3c(c2)OCO3)C2=C(CCCC2=O)N1 (centres undefined)	?	14µM	i	i	i	i
Cc1ccc(CNc2oc(-c3ccco3)nc2C#N)cc1	?	?	i	i	?	i
O=c1c2ccccc2oc2cc(O)c(C3COCC(CO)C(O)C(O)C3O)c(O)c12 (centres undefined)	?	i	?	i	nt	i
CN(Cc1ccco1)c1ncncc1-c1ccc2c(c1)OCO2	i	nt	nt	nt	nt	i
O=C(NCc1ccncc1)c1ccc(N2CCCC2)c([N+](=O)[O-])c1	?	nt	nt	nt	nt	i
N#CCCn1c(=O)cnc2cnc(Nc3ccccc3)nc21	i	i	nt	i	nt	i
Cc1cccc(C)c1OCCCCCNCCO	20µM	i	i	i	i	i
SMILES	ALDH1A1 inh	HPGD inh	IMPase inh	12-hLO inh	PNC inhibitor	IMPase Li inh
CN(CC(=O)Nc1ccc(F)c(F)c1F)C1CCCCC1	i	i	i	i	i	i
Cc1ccccc1-c1ccccc1N	i	i	nt	i	i	i
Cc1ccc(S(=O)(=O)N(CC(=O)N2CCc3ccccc3C2)c2ccc(C)c(C)c2)cc1	nt	nt	i	nt	nt	nt
CN1CCN(c2cc(-c3ccc(N(C)C)cc3)ncn2)CC1	?	?	nt	i	nt	i
O=C(COC(=O)c1cccc(NC(=O)c2ccc(Br)cc2)c1)c1ccc(Cl)cc1	nt	nt	i	nt	nt	nt
Cc1ccc(CNC(=O)[C@H](C)[C@H]2C[C@]2(C)[C@H](NC(=O)OCc2ccccc2)c2ccccc2)o1	14.1µM!	25.1µM!	nt	i	i	i

Source: PubChem BioAssay
